Compound activity: PubChem, National Center for Advancing Translational Sciences (NCATS)
JMJD2A Tudor inh: blocks the human JMJD2A Tudor domain; O75164; Potency, µM (top dose mostly 114 µM), for the others: at the highest dose activity change, negative = inhibition, most hits filed as inhibitors; AlphaScreen JMJD2A-Tudor / H3K4me3 peptide binding; 390,000 compounds, 4.4% hits; note: potency is the fitted concentration of half-maximal effect; % is set by controls: 0 for no effect and ±100 for the full control effect; nearly all actives have a fitted effect of over 50% in size
CtBP-E1A blk: inhibitors of CtBP/E1A interaction. AlphaScreen GST-E1A/His-CtBP binding, 1536-well; hits give low values. activity change, % (test concentration not listed). 340,000 compounds, 0.49% hits; in the data active = activity change below about -65%; inconclusive = mostly about -30% to -63%; note: % is set by controls: 0 for no effect and ±100 for the full control effect
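GST-E1A and His-tagged CtBP (125 nM each as 5X stock) were preincubated with pin-transferred compound for 2 h at 37 °C in the dark, then glutathione donor and nickel acceptor beads were added for 1 h before AlphaScreen reading.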
HP1b binding inh: blocks HP1-beta chromodomain binding to methylated histone tails | P83916 | AlphaScreen HP1-beta / biotin-H3K9me3 peptide binding | Potency, µM (doses to about 114 µM), without a hit: at the highest dose activity change, negative = inhibition, usual class: inhibitors | 390,000 compounds, 0.56% hits | AID 540317; note: potency is the fitted concentration of half-maximal effect; nearly all actives have a fitted effect of over 70% in size
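HP1-beta protein (50 nM final) preincubated 30 min at room temperature with biotinylated H3(1-18)K9me3 peptide (50 nM) in PBS pH 7.4, 0.01% Tween-20, then compound added for 30 min. AlphaScreen streptavidin donor/nickel chelate acceptor beads (10 ug/mL final), 30 min dark, luminescence read.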
Six1-Eya2 inh: inhibitors of human Six1/Eya2 interaction | AlphaScreen GST-Six1/His-Eya2 binding, biochemical; hits give low values | activity change, % (no concentration beside the values) | 360,000 compounds, 0.56% hits | Q15475+O00167 | AID 651725; in the data active = activity change below about -65%; inconclusive = mostly about -30% to -63%; note: % is set by controls: 0 for no effect and ±100 for the full control effect
Target sequence (O00167 whole entry, looked up): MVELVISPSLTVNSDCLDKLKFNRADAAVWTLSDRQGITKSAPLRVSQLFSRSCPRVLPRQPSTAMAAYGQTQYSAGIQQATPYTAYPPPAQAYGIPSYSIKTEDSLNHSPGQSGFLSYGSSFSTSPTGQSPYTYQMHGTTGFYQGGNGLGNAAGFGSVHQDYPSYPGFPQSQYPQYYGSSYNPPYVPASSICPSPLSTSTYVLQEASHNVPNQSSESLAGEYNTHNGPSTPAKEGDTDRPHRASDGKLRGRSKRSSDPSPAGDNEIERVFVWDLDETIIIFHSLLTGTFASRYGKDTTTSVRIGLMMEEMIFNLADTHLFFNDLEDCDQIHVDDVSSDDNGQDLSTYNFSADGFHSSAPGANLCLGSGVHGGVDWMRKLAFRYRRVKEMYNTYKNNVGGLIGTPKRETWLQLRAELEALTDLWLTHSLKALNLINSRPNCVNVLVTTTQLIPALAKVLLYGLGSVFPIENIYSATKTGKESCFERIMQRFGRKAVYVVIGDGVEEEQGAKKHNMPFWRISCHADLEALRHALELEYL
Target sequence (Q15475 whole entry, looked up): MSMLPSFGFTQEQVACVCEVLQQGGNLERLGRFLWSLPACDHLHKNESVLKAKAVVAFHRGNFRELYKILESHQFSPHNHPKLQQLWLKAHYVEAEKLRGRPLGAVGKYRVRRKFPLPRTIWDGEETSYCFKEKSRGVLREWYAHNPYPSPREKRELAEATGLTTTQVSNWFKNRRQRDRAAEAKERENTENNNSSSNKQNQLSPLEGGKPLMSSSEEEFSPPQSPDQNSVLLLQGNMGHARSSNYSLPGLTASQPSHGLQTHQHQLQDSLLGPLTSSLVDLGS
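GST-Six1 + His-Eya2 (5X stock: 250/500 nM); Tris pH 8.0, 300 mM NaCl, 0.05% BSA, 0.02% Tween 20; GSH donor/Ni acceptor beads; 1 h 37 °C dark; AlphaScreen readout.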
G9a block: inhibitors of human histone lysine methyltransferase G9a; 350,000 compounds, 8.8% hits; G9a H3K9 monomethylation, AlphaScreen, 2 h; Potency, µM (series often up to 102 µM), for inactives: at the highest dose activity, negative = inhibition, usual class: inhibitors; note: potency is the fitted concentration of half-maximal effect; % is set by controls: 0 for no effect and ±100 for the full control effect; nearly all actives have a fitted effect of over 75% in size
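G9a (20 nM) was preincubated 15 min with compound, then reacted 2 h at room temperature with 500 nM biotin-H3K9 peptide and 20 µM SAM. Monomethyl-H3K9 detected by AlphaScreen using anti-H3K9me1 antibody.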
BAZ2B inh: BAZ2B (human) inhibition | AlphaScreen BAZ2B-H3K14Ac peptide displacement | Potency, µM (highest dose often 114 µM), without a hit: top-dose activity change, negative = inhibition, hits mostly inhibitors | Q9UIF8 | 360,000 compounds, 4.4% hits | AID 504333; note: potency is the fitted concentration of half-maximal effect; % is set by controls: 0 for no effect and ±100 for the full control effect; nearly all actives have a fitted effect of over 60% in size
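Complex of BAZ2B and biotin-H3K14Ac (50 nM apiece) forms over 30 min at RT, then faces library compounds up to 110 uM for another 30 min; AlphaScreen beads added, 20 min dark incubation, luminescence read.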
* = called active by the depositor; ! = not active in a repeat; [ ] = remark or other dose. This is a sample that favours compounds with a hit; in the whole collection about 10% have one here. Unless noted, calls come from the whole dose curve; as a rule, active = well fitted inhibition curve with a large enough effect; inconclusive = small, poorly fitted or top-dose-only effect; inactive = no such curve, though single readings can be large or run the other way.

What do the screens show for `O=C1NC(=S)NC(=O)C1=Cc1ccc(OCC(=O)N2CCCC2)cc1`?
JMJD2A Tudor inh: 45µM*; CtBP-E1A blk: -6; HP1b binding inh: inconclusive; Six1-Eya2 inh: 0; G9a block: 14µM*; BAZ2B inh: inconclusive

What do the screens show for `Cc1ccc(N)c(C(=O)c2ccccc2)c1`?
JMJD2A Tudor inh: inconclusive; CtBP-E1A blk: -17; HP1b binding inh: -13%; Six1-Eya2 inh: -16; G9a block: inconclusive; BAZ2B inh: inconclusive

How did O=C1NC(=O)C2(Cc3ccccc3N3CCCC32)C(=O)N1c1ccccc1 (centres undefined) do in these assays?
JMJD2A Tudor inh: -16%; CtBP-E1A blk: -2; HP1b binding inh: 50%; Six1-Eya2 inh: -4; G9a block: 28µM*; BAZ2B inh: 13%

How did C#CCOc1ccc(OC)cc1C(c1c(C)[nH][nH]c1=O)c1c(C)[nH][nH]c1=O do in these assays?
JMJD2A Tudor inh: -14%; CtBP-E1A blk: -7; HP1b binding inh: 5%; Six1-Eya2 inh: -2; G9a block: inconclusive; BAZ2B inh: -3%

How did CCCCCCC(=O)N/N=C/c1c(O)n(CCCC)c(=S)[nH]c1=O do in these assays?
JMJD2A Tudor inh: -24%; CtBP-E1A blk: inconclusive; HP1b binding inh: 40%; Six1-Eya2 inh: inconclusive; G9a block: -20%; BAZ2B inh: -11%

Results for CCN(C[C@H]1N[C@@](CC)(C(=O)OC)[C@H]2C(=O)N(Cc3ccccc3)C(=O)[C@@H]12)S(=O)(=O)c1ccc(C)cc1 ?
JMJD2A Tudor inh: -16%; CtBP-E1A blk: -4; HP1b binding inh: 49%; Six1-Eya2 inh: -8

Results for S=c1[nH]nc(-c2ccn[nH]2)n1-c1ccccc1Cl ?
JMJD2A Tudor inh: 20µM*; CtBP-E1A blk: 0; HP1b binding inh: inconclusive; Six1-Eya2 inh: 4; G9a block: 3.2µM*; BAZ2B inh: 50µM*

How did COc1ccc(CCNCc2ccncc2)cc1 do in these assays?
JMJD2A Tudor inh: 1.3µM*; CtBP-E1A blk: -1; HP1b binding inh: inconclusive; Six1-Eya2 inh: 4; G9a block: inconclusive; BAZ2B inh: 56µM*

Results for C=C(C)[C@H]1Cc2c(ccc3c2O[C@@H]2COc4cc(OC)c(OC)cc4[C@@H]2C3=O)O1 ?
G9a block: 10%[12.7 µM]

How did O=C1CSC(c2ccccc2Cl)c2cc(Cl)ccc2N1 (centres undefined) do in these assays?
G9a block: 11%[59 µM]

Results for N#CC(C#N)=Cc1cc(O)c(O)c(O)c1 ?
G9a block: 8.9µM*

What do the screens show for `CC1CCCCC12C(=O)NC(=O)NC2=O` (centres undefined)?
JMJD2A Tudor inh: -1%; CtBP-E1A blk: -18; HP1b binding inh: 22%; Six1-Eya2 inh: 6

How did CC(N)(COP(=O)(O)Oc1ccccc1)C(=O)O (centres undefined) do in these assays?
G9a block: 27%[59 µM]

Results for Clc1ccc(OCCCN2CCCC2)cc1Cl ?
JMJD2A Tudor inh: 4µM*; CtBP-E1A blk: 0; HP1b binding inh: inconclusive; Six1-Eya2 inh: 7; G9a block: 10µM*; BAZ2B inh: inconclusive

Results for COc1ccc(OC)c(N2C(=O)NC(=O)C3(Cc4cc(C)ccc4N(C)C3)C2=O)c1 (centres undefined) ?
JMJD2A Tudor inh: -29%; CtBP-E1A blk: -11; HP1b binding inh: 11%; Six1-Eya2 inh: -1; G9a block: 8.9µM*; BAZ2B inh: -3%

How did COc1ccc(C2N(c3cc(C)on3)C(=O)C3CCCN32)cc1 (centres undefined) do in these assays?
JMJD2A Tudor inh: inconclusive; CtBP-E1A blk: 2; HP1b binding inh: -2%; Six1-Eya2 inh: -3; G9a block: 35µM*; BAZ2B inh: -28%

How did O=C1NC(=O)N(Cc2ccco2)C(=O)/C1=C/c1ccc(-c2cccc([N+](=O)[O-])c2)o1 do in these assays?
JMJD2A Tudor inh: 14µM*; CtBP-E1A blk: 0; HP1b binding inh: inconclusive; Six1-Eya2 inh: inconclusive; G9a block: 3.2µM*; BAZ2B inh: 35µM*

What do the screens show for `COCC(=O)N1CCC2(CCCN(Cc3ccncc3)C2)CC1`?
G9a block: -4%[12.7 µM]

What do the screens show for `O[C@@H]1CCCN2C[C@@H](O)[C@@H](O)C12` (some centres undefined)?
G9a block: 39%[59 µM]

How did COc1ccc(-c2noc(CN3C(=O)c4ccccc4C3=O)n2)cc1 do in these assays?
JMJD2A Tudor inh: -14%; CtBP-E1A blk: 5; HP1b binding inh: 23%; Six1-Eya2 inh: 0; G9a block: inconclusive; BAZ2B inh: 12%

What do the screens show for `C[Se]C[C@H](N)C(=O)O`?
G9a block: 0.63µM*

Results for O=C(Nc1ccc(Br)cc1C(=O)O)c1ccc2c(c1)C(=O)N(Cc1ccccc1)C2=O ?
JMJD2A Tudor inh: 50µM*; CtBP-E1A blk: -2; HP1b binding inh: -26%; Six1-Eya2 inh: -2; G9a block: 7%; BAZ2B inh: inconclusive

Results for CC(=O)C1CCC2C3CCC4CC(O)CCC4(C)C3CC(O)C12C (centres undefined) ?
G9a block: -45%[2.33 µM]

How did Cc1ccc(/C=C2/C(=O)NC(=O)N(CC3CCCO3)C2=O)s1 (centres undefined) do in these assays?
JMJD2A Tudor inh: -9%; CtBP-E1A blk: 11; HP1b binding inh: 38%; Six1-Eya2 inh: 2; G9a block: 13µM*; BAZ2B inh: -24%

What do the screens show for `CC(C)c1ccc(N=Cc2c(O)n(C3CC3)c(=S)[nH]c2=O)cc1`?
JMJD2A Tudor inh: -4%; CtBP-E1A blk: 0; HP1b binding inh: 40%; Six1-Eya2 inh: 2; G9a block: inconclusive; BAZ2B inh: -18%

Results for O=C(Nc1cccc2ncccc12)c1ccccc1Cl ?
JMJD2A Tudor inh: -10%; HP1b binding inh: 2%; Six1-Eya2 inh: 1; G9a block: 79µM*; BAZ2B inh: inconclusive

Results for O=C(CN1CCOCC1)c1ccc2cc[nH]c2c1 ?
JMJD2A Tudor inh: -30%; CtBP-E1A blk: 1; HP1b binding inh: 28%; Six1-Eya2 inh: 3; G9a block: 32µM*; BAZ2B inh: 4%
